Measurements published in PubChem BioAssay AID504430 (National Center for Advancing Translational Sciences (NCATS), 2011).
The list shows a part of the results. Activity calls are given as the source filed them.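 Rule for the calls: active = compounds that block the splicing kinase Clk1 enough to give a fitted half-inhibition concentration; inactive = the rest.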

molecular target: Dual specificity protein kinase CLK1 (Homo sapiens) (UniProt P49759); test: Kinase Inhibition Study on Inhibitors of CDC-like Kinase 1 (Reaction Biology data); conditions: recombinant Clk1 kinase assay, 10 uM ATP
Sequence (P49759 whole entry, looked up, canonical isoform): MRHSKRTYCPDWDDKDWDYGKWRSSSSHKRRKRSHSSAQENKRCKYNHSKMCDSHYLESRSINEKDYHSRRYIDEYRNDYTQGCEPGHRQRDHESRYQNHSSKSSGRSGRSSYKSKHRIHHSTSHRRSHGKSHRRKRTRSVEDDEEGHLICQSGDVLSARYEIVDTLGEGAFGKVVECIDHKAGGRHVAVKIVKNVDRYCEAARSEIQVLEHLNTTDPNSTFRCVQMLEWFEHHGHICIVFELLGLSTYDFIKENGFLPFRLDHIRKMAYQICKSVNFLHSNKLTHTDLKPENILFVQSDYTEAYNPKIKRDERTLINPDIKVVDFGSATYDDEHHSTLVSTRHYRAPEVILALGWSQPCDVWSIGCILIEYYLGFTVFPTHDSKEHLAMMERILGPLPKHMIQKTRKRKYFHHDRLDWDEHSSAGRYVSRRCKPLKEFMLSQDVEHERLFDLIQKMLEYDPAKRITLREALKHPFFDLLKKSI
Source text: NIH Molecular Libraries Probe Production Centers Network [MLPCN] NIH Chemical Genomics Center [NCGC] MLPCN Grant: 1R03MH084827-01 Assay Submitter (PI): Tom Misteli NCGC Assay Overview: Alternative splicing of pre-mRNAs plays a major role in the regulation of eukaryotic gene expression. Alternative splicing is now thought to be one of the primary reasons for the complexity of higher organisms leading to an average of three protein isoforms per gene. Aberrant splicing can lead to a number of diseases and is known to play a role in rare genetic diseases such as progeria syndrome. Hutchinson-Gilford Progeria Syndrome (HGPS) is a pediatric premature aging disease caused by a spontaneous mutation in the lamin A/C (LMNA) gene due to a single point mutation in the lamin A gene effecting 1 in 4 million people. To identify both specific splicing modulators of the lamin A gene as well as general splicing modulators, a cell-based HTS assay was developed using a minigene reporter system (AIDs, 1459 & 1487). […] This AID summarizes the characterization of lead compounds in Clk1.
All kinase reactions were performed using 10 uM ATP in the assay. 100% activity was taken from kinase reactions with DMSO alone (the vehicle used for compound stock solutions).

Potency, active:
c1nc(N2CCOCC2)c2cc(-c3ccc4c(c3)OCO4)ccc2n1 1110 nM
CN(Cc1cncn1C)c1ncnc2ccc(-c3ccc4c(c3)OCO4)cc12 2800 nM
CC(Nc1ncnc2ccc(-c3ccc4c(c3)OCO4)cc12)c1ccco1 (stereo not drawn) 5750 nM
